Data taken from PubChem BioAssay AID1159580 (chemical genetic matrix, 2015).
Where “and” joins values, the source holds several entries; their conditions need not be identical. Equal values may be shown once. Out of some 5,500 compounds screened, about 2,000 (36%) were called active. Inconclusive results (about 18%) are left out. Rule as the data show it: active = normalized growth mostly below about 0.91 (no sharp cut-off); inconclusive = no clear call, values can overlap the other calls; inactive = mostly above about 0.92. The list shows a part of the results.

Test: chemical genetic growth profiling, strain panel (AID 1159580);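 also: tested at 20 µM; growth read once vehicle control cultures reached saturation at 30 °C; 1 = growth at the plate median or of vehicle wells; lower values mean less growth of the strain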
Settings: growth OD
[1] = S. cerevisiae deletion strains, locus YBR021W, strain FUR4, active compounds read low
[2] = S. cerevisiae deletion strains, locus YBR229C, strain ROT2, active compounds read low
[3] = S. cerevisiae deletion strains, locus YCL029C, strain bik1, active compounds read low
[4] = S. cerevisiae deletion strains, locus YDL035C, strain GPR1, active compounds read low
[5] = S. cerevisiae deletion strains, locus YDL074C, strain BRE1, active compounds read low
[6] = S. cerevisiae deletion strains, locus YDL101C, strain DUN1, active compounds read low
[7] = S. cerevisiae deletion strains, locus YDL185W, strain tfp1, active compounds read low
[8] = S. cerevisiae deletion strains, locus YDL192W, strain arf1, active compounds read low
[9] = S. cerevisiae deletion strains, locus YDR101C, strain arx1, active compounds read low
[10] = S. cerevisiae deletion strains, locus YDR162C, strain NBP2, active compounds read low
[11] = S. cerevisiae deletion strains, locus YDR318W, strain mcm21, active compounds read low
[12] = S. cerevisiae deletion strains, locus YDR388W, active compounds read low
[13] = S. cerevisiae deletion strains, locus YDR502C, strain sam2, active compounds read low
[14] = S. cerevisiae deletion strains, locus YEL061C, strain CIN8, active compounds read low
[15] = S. cerevisiae deletion strains, locus YER110C, active compounds read low
[16] = S. cerevisiae deletion strains, locus YER155C, strain BEM2, active compounds read low
[17] = S. cerevisiae deletion strains, locus YER167W, strain BCK2, active compounds read low
[18] = S. cerevisiae deletion strains, locus YGL078C, strain dbp3, active compounds read low
[19] = S. cerevisiae deletion strains, locus YGL086W, strain mad1, active compounds read low
[20] = S. cerevisiae deletion strains, locus YGL248W, strain PDE1, active compounds read low
[21] = S. cerevisiae deletion strains, locus YGR135W, strain pre9, active compounds read low
[22] = S. cerevisiae deletion strains, locus YGR252W, strain gcn5, active compounds read low
[23] = S. cerevisiae deletion strains, locus YHR079C, strain IRE1 (second series), active compounds read low
[24] = S. cerevisiae deletion strains, locus YHR094C, strain hxt1, active compounds read low
[25] = S. cerevisiae deletion strains, locus YHR129C, strain ARP1, active compounds read low
[26] = S. cerevisiae deletion strains, locus YHR200W, strain rpn10, active compounds read low
[27] = S. cerevisiae deletion strains, locus YIL066C, strain RNR3, active compounds read low
[28] = S. cerevisiae deletion strains, locus YIL073C, strain SPO22, active compounds read low
[29] = S. cerevisiae deletion strains, locus YIL125W, strain kgd1, active compounds read low
[30] = S. cerevisiae deletion strains, locus YIR030C, strain dcg1, active compounds read low
[31] = S. cerevisiae deletion strains, locus YJL095W, strain BCK1, active compounds read low
[32] = S. cerevisiae deletion strains, locus YJL134W, strain LCB3, active compounds read low
[33] = S. cerevisiae deletion strains, locus YJL168C, strain set2, active compounds read low
[34] = S. cerevisiae deletion strains, locus YJL187C, strain SWE1 (second series), active compounds read low
[35] = S. cerevisiae deletion strains, locus YKL009W, strain mrt4, active compounds read low
[36] = S. cerevisiae deletion strains, locus YKL068W, active compounds read low
[37] = S. cerevisiae deletion strains, locus YKL085W, strain MDH1 (second series), active compounds read low
[38] = S. cerevisiae deletion strains, locus YKL085W, strain MDH1, active compounds read low
[39] = S. cerevisiae deletion strains, locus YKR001C, strain vps1, active compounds read low
[40] = S. cerevisiae deletion strains, locus YLR039C, strain RIC1, active compounds read low
[41] = S. cerevisiae deletion strains, locus YLR058C, strain SHM2, active compounds read low
[42] = S. cerevisiae deletion strains, locus YLR102C, strain apc9, active compounds read low
[43] = S. cerevisiae deletion strains, locus YLR268W, strain sec22, active compounds read low
[44] = S. cerevisiae deletion strains, locus YLR371W, strain rom2, active compounds read low
[45] = S. cerevisiae deletion strains, locus YLR418C, strain cdc73, active compounds read low
[46] = S. cerevisiae deletion strains, locus YML016C, strain PPZ1, active compounds read low
[47] = S. cerevisiae deletion strains, locus YML032C, strain rad52, active compounds read low
[48] = S. cerevisiae deletion strains, locus YML124C, strain tub3, active compounds read low
[49] = S. cerevisiae deletion strains, locus YMR078C, strain ctf18, active compounds read low
[50] = S. cerevisiae deletion strains, locus YMR223W, strain ubp8, active compounds read low
[51] = S. cerevisiae deletion strains, locus YMR307W, strain GAS1, active compounds read low
[52] = S. cerevisiae deletion strains, locus YNL067W, strain RPL9B, active compounds read low
[53] = S. cerevisiae deletion strains, locus YNL233W, strain BNI4, active compounds read low
[54] = S. cerevisiae deletion strains, locus YNL250W, strain rad50, active compounds read low
[55] = S. cerevisiae deletion strains, locus YNL271C, strain bni1, active compounds read low
[56] = S. cerevisiae deletion strains, locus YNL298W, strain CLA4, active compounds read low
[57] = S. cerevisiae deletion strains, locus YNL307C, strain MCK1, active compounds read low
[58] = S. cerevisiae deletion strains, locus YNR052C, strain pop2, active compounds read low
[59] = S. cerevisiae deletion strains, locus YOL012C, strain htz1
[60] = S. cerevisiae deletion strains, locus YOL147C, strain pex11, active compounds read low
[61] = S. cerevisiae deletion strains, locus YOR061W, strain CKA2, active compounds read low
[62] = S. cerevisiae deletion strains, locus YOR069W, strain VPS5, active compounds read low
[63] = S. cerevisiae deletion strains, locus YOR136W, strain idh2, active compounds read low
[64] = S. cerevisiae deletion strains, locus YOR144C, strain elg1, active compounds read low
[65] = S. cerevisiae deletion strains, locus YOR184W, strain ser1, active compounds read low
[66] = S. cerevisiae deletion strains, locus YOR316C, strain cot1, active compounds read low
[67] = S. cerevisiae deletion strains, locus YPR119W, strain clb2, active compounds read low
[68] = S. cerevisiae deletion strains, locus YPR141C, strain kar3, active compounds read low
[69] = S. cerevisiae deletion strains, locus YPR163C, strain tif3, active compounds read low
[70] = S. cerevisiae deletion strains, locus YPR167C, strain met16, active compounds read low
[71] = S. cerevisiae deletion strains, strain wtn01, active compounds read low

Measured: normalized growth

COc1cc(C(=O)O)c2c(c1C)OC(=O)c1c(C)cc(O)c(C=O)c1O2
inactive: [1] 0.989 | [2] 0.997 | [3] 1 | [4] 0.977 | [5] 0.943 | [6] 1 | S. cerevisiae deletion strains, locus YDL134C, strain PPH21, active compounds read low 0.986 | [7] 0.93 | [8] 0.991 | [9] 1.01 | S. cerevisiae deletion strains, locus YDR150W, strain NUM1, active compounds read low 0.997 | [10] 0.969 | [11] 1.01 | [12] 0.986 | [13] 1 | [14] 0.993 | [15] 0.969 | [16] 1.02 | [17] 1.01 | [18] 0.954 | [19] 0.986 | [20] 1.01 | [21] 0.988 | [22] 1.05 | [23] 0.988 | [24] 0.989 | [25] 1 | [26] 0.994 | [27] 0.998 | [28] 0.948 | [30] 0.983 | [31] 0.998 | [32] 0.996 | [33] 0.972 | [34] 0.969 | [35] 0.974 | [39] 0.971 | [40] 0.929 | [41] 1.01 | [42] 0.984 | [43] 0.956 | [44] 0.955 | [45] 0.939 | [46] 0.986 | [47] 0.996 | [48] 0.998 | [49] 0.975 | [50] 0.984 | S. cerevisiae deletion strains, locus YMR263W, strain SAP30, active compounds read low 0.991 | [51] 0.923 | [52] 0.997 | S. cerevisiae deletion strains, locus YNL128W, strain TEP1, active compounds read low 0.955 | [53] 1.01 | [54] 0.919 | [57] 0.989 | [58] 0.978 | [59] 0.7 | [60] 1.01 | [61] 0.999 | [62] 0.995 | [63] 1.02 | [64] 0.985 | [65] 0.975 | [66] 0.977 | S. cerevisiae deletion strains, locus YPL055C, strain LGE1, active compounds read low 0.973 | [67] 0.977 | [68] 0.942 | [69] 0.985 | [70] 1.01 | [71] 0.987
active: [29] 0.927 | [36] 0.928 | [37] 0.911 | [38] 0.911 | [55] 0.917 | [56] 0.898

Cc1cc(O)c(C=O)c2c1C(=O)Oc1c(C)c(O)c3c(c1O2)C(O)OC3=O (stereo unspecified)
inactive: [1] 1.03 | [2] 1 | [3] 0.981 | [4] 0.944 | [5] 0.956 | [6] 0.955 | [7] 0.954 | [8] 0.992 | [9] 0.994 | [10] 0.948 | [11] 0.98 | [12] 0.98 | [13] 0.974 | [14] 0.975 | [15] 0.971 | [16] 1.02 | [17] 0.993 | [18] 0.989 | [19] 0.966 | [20] 1 | S. cerevisiae deletion strains, locus YGR078C, strain PAC10, active compounds read low 0.988 | [21] 0.951 | S. cerevisiae deletion strains, locus YGR229C, strain SMI1, active compounds read low 1.03 | [22] 1.02 | S. cerevisiae deletion strains, locus YHR030C, strain SLT2, active compounds read low 0.984 and 0.994 | [23] 0.97 | S. cerevisiae deletion strains, locus YHR079C, strain IRE1, active compounds read low 0.983 | [24] 0.971 | [25] 0.963 | [26] 0.983 | [27] 0.962 | [28] 0.831 | [29] 0.974 | [30] 0.995 | [31] 1.02 and 0.991 | [32] 0.986 | [33] 0.969 | [34] 0.88 | S. cerevisiae deletion strains, locus YJR043C, strain POL32, active compounds read low 0.973 | S. cerevisiae deletion strains, locus YJR066W, strain TOR1, active compounds read low 0.965 | [35] 0.933 | [36] 0.98 | [37] 0.974 | [38] 0.974 | [39] 1.01 | [40] 0.996 | [41] 0.937 | [42] 0.986 | S. cerevisiae deletion strains, locus YLR113W, strain HOG1, active compounds read low 0.984 | [43] 0.965 | S. cerevisiae deletion strains, locus YLR330W, strain CHS5, active compounds read low 0.99 | [44] 0.948 | [45] 0.999 | [46] 0.957 | [47] 0.995 | [48] 0.975 | [49] 0.959 | [50] 0.966 | [51] 1.14 | [52] 0.981 | S. cerevisiae deletion strains, locus YNL153C, strain GIM3, active compounds read low 0.959 | S. cerevisiae deletion strains, locus YNL183C, strain NPR1, active compounds read low 0.944 | [53] 1.03 | [54] 0.963 | [55] 0.946 | [56] 0.986 | [57] 0.978 | [58] 0.955 | [59] 0.674 | [60] 0.97 | [61] 0.963 | [62] 0.982 | [63] 0.985 | [64] 0.974 | [65] 1.01 | S. cerevisiae deletion strains, locus YOR231W, strain MKK1, active compounds read low 0.982 | [66] 0.984 | S. cerevisiae deletion strains, locus YPL241C, strain CIN2, active compounds read low 0.994 | S. cerevisiae deletion strains, locus YPL256C, strain CLN2, active compounds read low 0.928 | [67] 0.979 | [68] 0.969 | [69] 0.993 | [70] 0.983 | [71] 0.963 | S. cerevisiae strains, strain wild type, active compounds read low 0.907
